In the library only some 4.5% were active in any assay of this set; here they are far more common.
HTT-AS promoter = activates huntingtin-antisense promoter activity; Potency, µM (series often up to 57.5 µM), inactives show at the highest dose activity change, positive = activation, actives largely listed as activators; AID 1508624; 0.24% of 48,000 active; HEK293 HTT-AS promoter firefly luciferase reporter, 24 h; response scale: percent change from vehicle, -100% = no light; also: potency is read from the fitted curve at half-maximal effect; nearly all actives have a fitted effect of over 55% in size
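HEK293 cells carrying firefly luciferase reporters were seeded at 2,500 per well in Opti-MEM and cultured for 24 h. They were then treated with compounds at up to 57.5 uM final for 24 h at 37 degrees C before Dual-Glo luminescence readout.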
NTMT1 inhibitor = NTMT1 methyltransferase inhibition; NTMT1 MTase-Glo SAH luminescence, purified enzyme; Potency, µM (titrated, usually from 114 µM), inactives show at the highest dose activity change, negative = inhibition, most hits filed as inhibitors; 2.5% of 59,000 active; AID 1645870;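 also: potency is read from the fitted curve at half-maximal effect; plate controls were DMSO vehicle for no effect and no enzyme for full effect; nearly all actives have a fitted effect of over 65% in size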
Target sequence (Q9BV86 whole entry, looked up): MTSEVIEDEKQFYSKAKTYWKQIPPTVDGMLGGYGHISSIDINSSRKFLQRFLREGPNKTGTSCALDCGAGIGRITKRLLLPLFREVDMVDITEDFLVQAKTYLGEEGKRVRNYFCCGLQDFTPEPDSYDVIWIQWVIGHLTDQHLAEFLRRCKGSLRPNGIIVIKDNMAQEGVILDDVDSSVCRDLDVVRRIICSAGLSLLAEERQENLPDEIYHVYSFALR
DRV1 agonist = activates human resolvin D1 receptor GPR32; O75388; CHO-K1 GPR32 beta-arrestin PathHunter luminescence, 90 min; zero percent set by DMSO-only wells; activation, % at 76.9 µM; 2.5% of 48,000 active; AID 1346428;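 active = activation of at least 60% and not above a set upper limit, about 1 call in 100 departs from these limits; inconclusive = activation of 40% to 60%, or above that upper limit; inactive = activation under 40%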; also: 0% is about no effect
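Engineered CHO-K1 line co-expressing GPR32-ProLink and EA-beta-arrestin. Compound treatment lasted 90 min at 37 °C. Luminescence was recorded after 1 h with substrate at ambient temperature, relative to DMSO basal wells.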
HTT prom inh = inhibits huntingtin promoter activity; HEK293 HTT promoter firefly luciferase reporter, 24 h; Potency, µM (series often up to 57.5 µM), for inactives: at the top dose activity change, negative = inhibition, most hits filed as inhibitors; 0.93% of 48,000 active; AID 1508623; also: potency is read from the fitted curve at half-maximal effect; nearly all actives have a fitted effect of over 50% in size
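HEK293 luciferase promoter-reporter cells (2,500/well) plated 24 h, then compounds added at up to 57.5 uM final for 24 h at 37 °C. Firefly luminescence by Dual-Glo, normalized to vehicle (0%) and zero RLU (-100%).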
OvCa metastasis = ovarian cancer metastasis inhibition, 3D TME model | SKOV3ip1-GFP adhesion/invasion on 3D omental model, fluorescence | Potency, µM (top dose mostly 45.8 µM), for inactives: at the highest dose activity change, negative = inhibition, most hits filed as inhibitors | 0.1% of 46,000 active | AID 1963576;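 also: potency is read from the fitted curve at half-maximal effect; plate controls were DMSO wells for no effect and tomatine positive control wells for full effect; nearly all actives have a fitted effect of over 65% in size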
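Adhesion/invasion was scored as fixed GFP-labeled SKOV3ip1 cell counts (488/509 nm), normalized to DMSO and tomatine controls. Cancer cells in serum-free medium, with four compound doses (0.36-46 umol/L), sat 2 hr at RT then 16 hr at 37 C on a 48 hr fibroblast/mesothelial/ECM culture.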
Active calls of the source: *; i = inactive; u = inconclusive; x = not tested or not shown; ! = not active in a repeat; [ ] = remark or other dose. Unless noted, calls follow the shape of the dose curve; as a rule, active = well fitted curve in the direction sought with a large enough effect; inconclusive = small, poorly fitted or top-dose-only effect, or another doubt; inactive = no such curve, though single readings can be large; an effect the other way counts as inactive or inconclusive.

SMILES	HTT-AS promoter	NTMT1 inhibitor	DRV1 agonist	HTT prom inh	OvCa metastasis
CCOc1ccc(NS(=O)(=O)c2ccc3[nH]c4c(c3c2)CCCCC4)cc1	7.3%[11.5 µM]	-11.8%	65.6*	u	-25.6%
O=C(NCCc1ccccc1)C1CCN(c2nc(-c3ccc(Br)cc3)cs2)CC1	x	5.01µM*	x	x	x
CC(=O)c1c(C)oc2c1cc(NS(=O)(=O)c1ccc(Br)cc1)c1ccccc12	-39.3%	5.3%	80.0*	u	-0.1%
O=c1oc2cc(O)ccc2s1	-5.0%	-12.9%	x	-1.2%	-19.6%
CN(C(=O)c1c2c(nc3ccccc13)C(=O)N(C1CCCCC1)C2)c1ccc(F)cc1	-6.8%	0.9%	-10.4	-21.3%	-5.4%
CC(=CC(=O)Nc1ccccc1C(=O)O)c1ccc2ccccc2c1	-0.3%	34.1µM*	x	8.8%	-13.8%
O=c1c(O)c(-c2ccc(O)cc2O)oc2cc(O)cc(O)c12	-6.7%	44.7µM*!	-1.7	0.8%	-9.2%
Cc1ccc(NC(=O)Nc2ccc3nc(N4CCN(C)CC4)cc(C)c3c2)cc1F	-51.3%	-2.5%	93.6*	-21.5%	i
O=C(NCC(c1cccs1)S(=O)(=O)c1cccs1)c1ccc(Cl)cc1 (stereo not given)	-21.3%	-3.0%	99.8*	-19.2%	-6.0%
O=S(=O)(c1ccc2[nH]c3c(c2c1)CCCCC3)N1CCN(c2ccccc2)CC1	-29.9%	u	9.1	u	1.7%
Cc1ccc(C)c(N2CCN(CCCNC(=O)Nc3cc(Cl)ccc3C)CC2)c1	-26.8%	-3.7%	-3.9	-13.8%	-0.3%
COc1cccc(-c2cc(C(=O)Nc3ccn(Cc4ccc(C)cc4)n3)no2)c1	x	x	49.5	x	i
CCOc1ccc(-c2nnc(SCC(=O)NCc3ccccc3)o2)cc1	-40.1%	u	-5.7	-28.4%	-8.0%
CCC(CC)[C@H](NC(C)=O)[C@@H]1[C@H](O)[C@@H](C(=O)O)C[C@@H]1N=C(N)N	-14.9%	7.3%[57.5 µM]	x	6.0%	-21.2%
Cc1ccc(N=C2NC(=O)CC(C(=O)Nc3cc(C(F)(F)F)ccc3Cl)S2)cc1 (stereo not given)	-25.7%	8.2%	80.5*	u	i
Cc1ccc(NS(=O)(=O)c2ccc(-n3cccn3)cc2)cc1Cl	-31.8%	1.0%	73.2*	u	i
CCc1nc(-c2cccc(C)c2)c(-c2ccnc(NC(=O)c3ccccc3)c2)s1	-25.9%	2.4%[57.5 µM]	x	u	7.8%
COc1cc(-c2nc3nc[nH]n3c2Nc2ccc(C(C)C)cc2)ccc1O	-22.2%	44.7µM*	-19.0	-20.2%	i
CCOc1ccc(NC(=O)NCCN2CCN(c3cc(Cl)ccc3C)CC2)cc1	-38.2%	-6.6%	73.0*	u	9.2%
CCOC(=O)c1cnn(-c2ccc(C(=O)Nc3ccc(C(C)=O)cc3)cc2)c1N	-6.8%	5.0%	-0.5	-7.1%	-12.2%
O=C(O)c1ccc(-n2cccc2/C=C2\SC(=O)N(Cc3ccc(F)cc3)C2=O)cc1	x	79.4µM*	x	x	x
COc1ccc(C2CC(=O)N3CN(C4CCCCC4)CSC3=C2C#N)c(OC)c1 (stereo not given)	6.5%	15.8µM*	40.0	-9.6%	8.0%
NC(=O)Nc1cc(-c2ccc(CN3CCOCC3)cc2)sc1C(N)=O	21.7µM*	-6.5%	x	24.1%	7.9%
CC(C)NC(=O)Cn1c(=O)nc(-c2ccccc2F)c2cc(Cl)ccc21	-9.4%	9.0%	-13.3	-12.2%	-7.9%
CN(C)c1ccc(Nc2c3ccc(NC(=O)CCN4CCCC4)cc3nc3cc(NC(=O)CCN4CCCC4)ccc23)cc1	x	6.31µM*	x	x	x
CCOc1ccccc1C(=O)N1CCC(c2nc3ccccc3o2)CC1	-34.3%	89.1µM*	0.6	-20.3%	-29.7%
C[C@@](Cc1ccccc1)(C(=O)O)N1C(=O)c2ccc(C(=O)O)cc2C1=O	x	7.1%	x	x	x
Oc1cc(O)cc(/C=C/c2ccc(O)c(O)c2)c1	x	35.5µM*	17.1	x	x

Assay outcomes (PubChem BioAssay)
